Results: PubChem BioAssay (Tox21)
Values without a mark were called inactive. Entries that show only a call come without a potency. Active and inactive are the calls of the source. Calls come from the whole dose curve; as a rule, active = well fitted curve in the direction sought with a large enough effect in the repeat runs; inconclusive = weak or mixed curves; inactive = flat fitted curve, though single readings scatter.

Experiment: qHTS assay to test for compound auto fluorescence at 535 nm (green) in HepG2 cells (AID 720675)
Details: green autofluorescence 485/535 nm, 1 h; series mostly up to 91.3 µM
Description: National Center for Advancing Translational Sciences [NCATS]
NIH Chemical Genomics Center [NCGC]
U.S. Environmental Protection Agency [EPA]
National Institutes of Environmental Health Sciences [NIEHS]
National Toxicology Program [NTP]
U.S. Food and Drug Administration [FDA]
Compound auto fluorescence often interferes with screening of the compound library against various biological targets and signaling pathways. Some of these compounds may have fluorophoric properties. Such properties may interfere with the assay outputs resulting in false positives and/or negatives. To decrease such complications and ensure the compound activities are relevant in terms of biological response, the Tox21 10K compound library was screened for auto fluorescence.
From the fluorophores used as reporter signals in our screening assays, the auto fluorescence equivalencies of compounds against three fluorophores have been evaluated: Triamterene, Fluorescein and Rose Bengal sodium for blue, green and red fluorescence, respectively. The fluorescence intensities were measured using Excitation/Emission wavelengths at 405/460nm, 485/535nm and 540/590nm for blue, green and red labels, respectively. This assay includes the green fluorescence data.
Tox21 Assay Protocol Summary:
2,000 HepG2 cells in 5 uL of culture medium (MEM containing 10% FBS) per well were dispensed into black wall/clear bottom 1536-well plates using a Multidrop Combi Dispenser (ThermoFisher Scientific, Waltham, MA). The assay plates were incubated overnight at 37 C to allow cell attachment to the well bottom, followed by the transfer of 23 nL compound or DMSO vehicle by a pintool work station (Kalypsys , San Diego, CA). After the assay plates were incubated for 1 hr at 37 C and 5% CO2, fluorescence intensities in the assay plates were measured by an Envision (PerkinElmer, Shelton, CT) plate reader using three labels for measuring blue, green and red fluorescence at […] 460, 535 and 590 nm respectively.

**Q.** For `COc1cccc(OC)c1C(=O)O`, which Potency is on record?
**A.** Its Potency is “inactive”.

**Q.** With `C=CC(=O)OCCOC(=O)C=C` as the molecule, how does the Potency read?
**A.** Its Potency is “inactive”.

**Q.** Which Potency does the source give for `O[C@@H]([C@H](O)[C@H](O)CBr)[C@H](O)CBr` here?
**A.** The Potency was “inactive”.

**Q.** With `O=C1CCCCCCCCCCCCCCCO1` as the molecule, how does the Potency read?
**A.** Its Potency is “inactive”.

**Q.** For `NC[C@H]1O[C@H](O[C@H]2[C@H](O[C@@H]3O[C@H](CO)[C@@H](O)[C@H]3O)C(O)[C@H](N)C[C@@H]2N)[C@H](N)[C@@H](O)[C@@H]1O` (stereo not given in full), which fluorescence, % of fluorescein control is on record?
**A.** Its fluorescence, % of fluorescein control is 0.155% [at 18.6 µM].

**Q.** With `CCCCOC(=O)CC` as the molecule, how does the Potency read?
**A.** Its Potency is “inactive”.

**Q.** Which Potency does the source give for `Cc1cc(C)c(/C=C2\C(=O)Nc3ccccc32)[nH]1` here?
**A.** Its Potency is “inactive”.

**Q.** For `C[C@@H](O)[C@H](N)C(=O)O`, which Potency is on record?
**A.** The Potency was “inactive”.

**Q.** For `CC(C)NC[C@@H](O)COc1ccc(CC(N)=O)cc1`, which Potency is on record?
**A.** The Potency was “inactive”.

**Q.** For `Cc1c(C)c2c(c(C)c1O)CC[C@@](C)(CCC[C@H](C)CCC[C@H](C)CCCC(C)C)O2`, which Potency is on record?
**A.** The Potency was “inactive”.

**Q.** With `CCCCCCC1CCCC(=O)O1` (stereo not given) as the molecule, how does the Potency read?
**A.** Its Potency is “inactive”.

**Q.** For `CCCCCC/C=C\CCCCCCCC(=O)O`, which Potency is on record?
**A.** The Potency was “inactive”.

**Q.** With `CCCCCCCC` as the molecule, how does the Potency read?
**A.** Its Potency is “inactive”.

**Q.** For `CCc1cccc(CC)c1NC(=O)CN(CC(=O)O)CC(=O)O`, which fluorescence, % of fluorescein control is on record?
**A.** The fluorescence, % of fluorescein control was -0.0501% [at 18.6 µM].

**Q.** For `CC(=O)CC(=O)Nc1ccc(S(=O)(=O)O)cc1`, which Potency is on record?
**A.** The Potency was “inactive”.

**Q.** With `CN(C)Cc1cc(C(C)(C)C)c(O)c(C(C)(C)C)c1` as the molecule, how does the Potency read?
**A.** The Potency was “inactive”.

**Q.** For `C1CCC(SSC2CCCCC2)CC1`, which Potency is on record?
**A.** The Potency was “inactive”.

**Q.** Which Potency does the source give for `Nc1nc(N)nc(-c2cc(Cl)ccc2Cl)n1` here?
**A.** The Potency was “inactive”.

**Q.** Which Potency does the source give for `CCO[Si](OCC)(OCC)OCC` here?
**A.** The Potency was “inactive”.

**Q.** For `CC(C)(c1cc(Br)c(OCC(Br)CBr)c(Br)c1)c1cc(Br)c(OCC(Br)CBr)c(Br)c1` (stereo not given), which Potency is on record?
**A.** The Potency was “inactive”.

**Q.** For `Clc1sc(Cl)c(Cl)c1Cl`, which Potency is on record?
**A.** The Potency was “inactive”.

**Q.** Which Potency does the source give for `COc1ccc2cc1Oc1ccc(cc1)C[C@H]1c3c(cc4c(c3Oc3cc5c(cc3OC)CCN(C)[C@@H]5C2)OCO4)CCN1C` here?
**A.** Its Potency is “inactive”.

**Q.** With `[Cu+]` as the molecule, how does the Potency read?
**A.** Its Potency is “inactive”.

**Q.** For `CCCCCC(C)OC(=O)COc1ccc(Cl)c2cccnc12` (stereo not given), which Potency is on record?
**A.** The Potency was “inactive”.

**Q.** With `CCO[C@@H]1O[C@H](C(COCc2ccccc2)OCc2ccccc2)[C@H](OCc2ccccc2)[C@H]1O` (stereo not given in full) as the molecule, how does the fluorescence, % of fluorescein control read?
**A.** Its fluorescence, % of fluorescein control is -0.0707% [at 18.6 µM].

**Q.** With `CCOC(=O)NNc1ccc(N(CC)CC(C)O)nn1` (stereo not given) as the molecule, how does the Potency read?
**A.** Its Potency is “inactive”.

**Q.** With `C=CCn1c(=O)n(CC=C)c(=O)n(CC=C)c1=O` as the molecule, how does the Potency read?
**A.** The Potency was “inactive”.

**Q.** Which Potency does the source give for `O=C(O)c1cc(=O)c2ccccc2o1` here?
**A.** Its Potency is “inactive”.

**Q.** Which Potency does the source give for `O=C1c2ccccc2C(=O)N1SC1CCCCC1` here?
**A.** Its Potency is “inactive”.

**Q.** With `CN1CCC[C@@H]1CCO[C@](C)(c1ccccc1)c1ccc(Cl)cc1` as the molecule, how does the Potency read?
**A.** The Potency was “inactive”.

**Q.** For `FC(F)(F)c1cccc(Cl)c1`, which Potency is on record?
**A.** The Potency was “inactive”.

**Q.** Which Potency does the source give for `CCOC(=O)c1ccc(C2CCC(NC[C@H](O)COc3ccc(O)c(NS(C)(=O)=O)c3)CC2)cc1` (stereo not given in full) here?
**A.** Its Potency is “inactive”.

**Q.** Which Potency does the source give for `CNc1ccc([N+](=O)[O-])cc1` here?
**A.** The Potency was “inactive”.

**Q.** For `CCCCCCCCCCCC(=O)OCC(C)OC(=O)CCCCC(=O)O` (stereo not given), which Potency is on record?
**A.** The Potency was “inactive”.

**Q.** For `CN1CCN(Cc2cc(-c3ccc4[nH]c(=O)oc4c3)co2)[C@@H](c2ccc(F)cc2)C1`, which Potency is on record?
**A.** The Potency was “inactive”.

**Q.** Which Potency does the source give for `OC1CCCc2ccccc21` (stereo not given) here?
**A.** Its Potency is “inactive”.

**Q.** With `CC(C)(C)c1ccc(C(O)CCCN2CCC(C(O)(c3ccccc3)c3ccccc3)CC2)cc1` (stereo not given) as the molecule, how does the Potency read?
**A.** Its Potency is “inactive”.

**Q.** For `C=Cc1cccc(C)c1`, which Potency is on record?
**A.** The Potency was “inactive”.

**Q.** With `CCc1ccc(Br)cc1` as the molecule, how does the Potency read?
**A.** Its Potency is “inactive”.

**Q.** With `Clc1ccnc(Cl)n1` as the molecule, how does the Potency read?
**A.** The Potency was “inactive”.
